HSF-1 act: HSF-1 activators, primary screen, NIH3T3-HGL cells, MG132 stress, luminescence, single point; NIH3T3-HGL HSF-1 luciferase reporter, 8 h; 100% = twice DMSO control signal; activation, % at 9 µM; 300,000 tested, 1.7% active;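 active = mean replicate activation of at least 50% with a set share of replicates each reaching 50%; inconclusive = only one of those two conditions met; inactive = mean below 50% and too few replicates reaching it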;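 also: 0% = median of the neutral control wells and 100% = twice that signal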
TWEAK-Fn14 inh: inhibitors of TWEAK-Fn14 signaling, primary screen, luciferase reporter cells, uHTS. TWEAK-stimulated Fn14 reporter cells, luciferase luminescence, 8 h. AID 1159606, 2016. 360,000 tested, 2% active. inhibition, % at 10 µM; in the data active = inhibition above about 50%
TROY signal inh: inhibitors of TROY-driven NF-kB signaling, primary screen, Q293 LMP1-TROYcd cells, NF-kB luciferase, uHTS. Q293 LMP1-TROYcd NF-kB luciferase reporter, 4 h. inhibition, % at 10 µM. 360,000 tested, 0.98% active. AID 1347056, 2019;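 active = compounds whose plate-normalised and pattern-corrected inhibition of the luciferase reporter signal at the single screening dose is 50% or more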
LGR2 antag: inhibitors of bursicon-induced LGR2 CRE-luciferase signal, primary screen, cell-based, HEK293, CRE-luciferase reporter, bursicon stimulation; Drosophila bursicon receptor LGR2 (rickets); bursicon-stimulated, 4 h; inhibition, % at 9.99 µM; 380,000 tested, 0.35% active;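 active = drop in luminescence signal, shown as inhibition above about 50% in the replicate tests, limit read from the data, passing the limit was not always enough; inconclusive = probably only some replicates passing the limit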;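 also: agonist challenge used bursicon conditioned medium at about half maximal strength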
HSF1 inhib: HSF1 inhibitors in luciferase reporter cells, primary screen, cell-based, NIH3T3, luminescence | NIH3T3-HGL HSE-luciferase, MG132-induced, luminescence 8 h; hits give low values | activity change, negative = inhibition, % at 7.5 µM (by protocol) | 300,000 tested, 0.77% active | AID 2098, 2009;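 active = more than half of replicate wells show activity change below -50%, luminescence cut by over half; inconclusive = some wells, but at most half, below -50%; inactive = no replicate well below -50%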;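 also: luciferase reports HSF-1 transcriptional activity via heat shock element; 0% = median of DMSO wells and -100% = zero luminescence signal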
LMP1 NFkB inh: EBV LMP1-driven NF-kappaB luciferase reporter inhibitors, primary screen, cell-based, luminescence, single point; LMP1-induced NF-kappaB luciferase reporter cells; inhibition, % at 12.5 µM; 350,000 tested, 0.69% active; AID 504558, 2011; in the data active = inhibition above about 41%; inconclusive = no clear call, values can overlap the other calls;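 also: 0% = neutral control wells and 100% = reference inhibitor control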
Numbers without * were called inactive; u = inconclusive; x = not tested or not shown. This is a sample that favours compounds with a hit; in the whole collection about 3.6% have one here.

SMILES	HSF-1 act	TWEAK-Fn14 inh	TROY signal inh	LGR2 antag	HSF1 inhib	LMP1 NFkB inh
Cc1cc(SCC(=O)N/N=C/c2ccc(O)c(O)c2)nc2ccccc12	5	-29	-8	3	3	-9
O=C(Nc1ccc(-c2cn3ccsc3n2)cc1)C1COc2ccccc2O1 (stereo unspecified)	18	45	57*	x	-2	-4
CCN(CC)S(=O)(=O)c1ccc(NC(=O)Nc2cccc(C(F)(F)F)c2)cc1	-9	76*	58*	x	-9	27
CC(C)(C)[C@@H]1C=C(C(=O)O)O[C@H](OCCCCO)C1	0	-4	-9	6	-2	3
CCOc1ccc(Cl)cc1S(=O)(=O)NC1CCCC1	6	10	-13	5	3	2
Cc1cc(C)cc(SCc2noc(C(=O)NCc3ccccc3)c2C(=O)NCc2ccccc2)c1	-67	14	-2	17	-60*	6
CN(C)C(=O)COC(=O)c1ccccc1OCC(=O)Nc1ccc(SC(F)F)cc1	-9	-5	-1	-13	-2	-4
COc1ccc(-c2nc(-c3cccnc3)no2)cc1	44	43	-8	-3	13	-19
O=C(COC(=O)CC1c2ccccc2CCN1S(=O)(=O)c1ccc(F)cc1)Nc1ccccc1 (stereo unspecified)	-8	9	12	5	-4	1
O=C(C[C@@H]1CC[C@H](NS(=O)(=O)c2ccc(F)cc2)[C@H](CO)O1)NCc1ccncn1	x	x	x	-4	x	x
CO[C@H](CN(C)C(=O)c1ccc2c(c1)OCO2)[C@@H](C)CN([C@H](C)CO)S(=O)(=O)c1ccccc1	x	x	x	-1	x	x
Cc1cc(O)c(C=O)c2c1C(=O)Oc1c(CO)c(O)c3c(c1O2)C(O)OC3=O (stereo unspecified)	x	56*	-5	x	x	-3
O=C(CCCN1C(=O)S/C(=C/C=C/c2ccccc2)C1=O)Nc1ccc(C(=O)O)cc1	20	-8	-14	-10	5	-16
C[C@H]1CN([C@@H](C)CO)C(=O)c2cc(C#CCN(C)C)cnc2O[C@H]1CN(C)C(=O)Cc1cccnc1	x	x	x	-4	x	x
O=C(N[C@H]1CC[C@H](CCn2cc(-c3ccc(F)cc3)nn2)O[C@@H]1CO)c1cnccn1	x	x	x	20	x	x
Cn1c(N)c(C(=O)COC(=O)c2ccccc2C(=O)c2ccccc2)c(=O)n(C)c1=O	x	21	9	-3	x	-3
CCN(C(=O)CSc1ncccc1C(=O)Oc1cccc([N+](=O)[O-])c1)c1cccc(C)c1	60*	22	21	x	29	1
O=c1[nH]c2c(s1)C=Nc1ccccc1N2	70*	-16	-54	x	34	-14
COc1cccc(S(=O)(=O)N(C)C[C@@H]2OCc3ccccc3-c3ccccc3C(=O)N([C@H](C)CO)C[C@@H]2C)c1	x	x	x	6	x	x
COc1ccc(-c2csc3nc(-c4ccccc4F)oc(=O)c23)cc1	78*	-8	-8	-17	63	3
Cc1ccc(-n2nc3c(=O)n(CCCC(=O)N4CCC(C)CC4)nc(C)c3c2C)cc1	7	4	-16	-12	-3	8
Cc1ccc(NC(=O)C(=Cc2ccc(C(=O)O)cc2)C(=O)Nc2ccc(C)cc2C)c(C)c1	555*	70*	-25	x	470	30
CCOC(=O)C1CCN(c2c(NCc3ccc(C(=O)Nc4ccc(C)cc4)cc3)c(=O)c2=O)CC1	-78	-7	-12	16	-69*	19
CCCCN(CC)Cc1ccc(CNC(=S)Nc2ccc(C)cc2Cl)o1	-28	74*	42	2	-13	9
CN(C)S(=O)(=O)N1CCC(Oc2cccc(C(=O)NCCC3=CCCCC3)c2)CC1	16	50*	37	13	9	12
SMILES	HSF-1 act	TWEAK-Fn14 inh	TROY signal inh	LGR2 antag	HSF1 inhib	LMP1 NFkB inh
CCCCn1c(N)c(S(=O)(=O)c2ccc(C)cc2)c2nc3ccccc3nc21	47	52*	65*	2	27	-6
Cc1c(C)c2ccc(OCC(=O)Nc3nccs3)cc2oc1=O	5	90*	48	56*	3	9
O=C1OC(c2ccc3ccccc3c2O)(c2ccc3ccccc3c2O)c2ccccc21	x	95*	66*	-28	x	-9
O=C(CSc1ccccn1)Nc1nonc1[N+](=O)[O-]	-14	69*	68*	46	-3	-1
COc1ccc2c(c1)c(=O)oc1c(C)c(OCc3cc(C(=O)O)oc3C)ccc12	-14	79*	23	-35	-1	0
CC1CC2C3CCC4=CC(=O)C=CC4(C)C3(F)C(O)CC2(C)C1(O)C(=O)CO (stereo unspecified)	-55	2	28	-14	-54*	14
C[C@@H]1CN([C@@H](C)CO)C(=O)c2cccc(NS(C)(=O)=O)c2O[C@@H]1CN(C)C(=O)Nc1ccccc1	x	x	x	10	x	x
C[C@H](CO)N1C[C@H](C)[C@@H](CN(C)C(=O)C2CCCCC2)OCCCC[C@H](C)Oc2ccc(NC(=O)Nc3ccc(C(F)(F)F)cc3)cc2C1=O	x	x	x	4	x	x
Cc1ccc(CSc2nc(N)cc(N)n2)cc1	4	-17	-42	x	9	-16
CC(C)(C)NCC(O)CON=C1c2ccccc2-c2ccccc21 (stereo unspecified)	-38	-8	-32	7	-20	-12
Cc1ccsc1/C=C/c1ccc2cccc(O)c2n1	71*	-5	-55	x	46	-17
Cc1cc(C(=O)Nc2cccc3c2O[C@H](CN(C)C(=O)Nc2ccc(F)cc2)[C@@H](C)CN([C@@H](C)CO)C3=O)n(C)n1	x	x	x	-18	x	x
CC(=O)NCCc1ccc(C(=O)COC(=O)c2ccc(C)s2)cc1	x	-21	-16	-32	x	-10
COc1cc(C(=O)Oc2cccc(C=O)c2)cc(OC)c1OC	-12	-24	15	-15	-11	12
Cc1ccc(S(=O)(=O)Nc2ccc3c(c2)C(=O)N([C@H](C)CO)C[C@H](C)[C@H](CN(C)C(=O)Nc2c(C)noc2C)OCCCC[C@H](C)O3)cc1	x	x	x	-1	x	x
S=c1[nH]nc(-c2cc(-c3ccccc3)n[nH]2)n1/N=C/C(Br)=C/c1ccccc1	104*	75*	-36	1	99	x
c1ccc(-c2nc3ccccc3[nH]2)nc1	15	14	-44	-31	13	-9
CN(C)CC(=O)Nc1ccc2c(c1)[C@@H]1C[C@@H](CC(=O)NCc3ccccc3F)O[C@@H](CO)[C@@H]1O2	x	x	x	-1	x	x

Assay outcomes deposited in PubChem BioAssay by several laboratories.
